The text below walks through data of PubChem BioAssay (EPA / NIEHS).

Several values for one entry are separate records, joined by “and”; a condition that tells them apart may be missing. Identical values can stand only once. Records with an inconclusive call do not appear. Where a structure was tested more than once in an assay, its records may differ in their call. Activity calls are given as the source filed them. How the source made its calls, unless noted: active means hit-call score of the fitted dose curve at least 0.9, where 1 is the maximum; inactive means score below 0.9.

Assay [1] is described as follows: ATG_PXRE_CIS: Attagene CIS-FACTORIAL HepG2 Assay for human Pregnane X Receptor Element (PXRE) (AID 2282957). Particulars: HepG2 Attagene CIS-FACTORIAL PXRE reporter, mRNA; actives raise or lower the signal. The method, boiled down: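 HepG2 cells transiently transfected with cis-regulated multiple reporter transcription units; endogenous factor activity measured as reporter mRNA 24 h after dosing. RT-PCR, fluorescent primer extension, HpaI digestion, capillary electrophoresis; bidirectional fit versus DMSO baseline.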

Assay [2] can be described thus: ATG_PPRE_CIS: Attagene CIS-FACTORIAL HepG2 Assay for human Peroxisome Proliferator-activated Response Element (PPRE) (AID 2282958). Particulars: HepG2 PPRE cis-element reporter, Attagene transcription factor profiling; actives raise or lower the signal. Summed up:
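HepG2, transient MRTU transfection (cis promoter elements, endogenous TFs). 24 h dosing. RNA → oligo(dT) RT → PCR → 6-FAM primer extension → HpaI digest → CE. Bidirectional fit vs DMSO.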

Assay [3] in a line: ATG_Sox_CIS: Attagene CIS-FACTORIAL HepG2 Assay for human SRY-box transcription factor (SOX) (AID 2282960). Particulars: HepG2 Attagene cis-factorial SOX reporter, mRNA; actives raise or lower the signal. Summed up: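 Endogenous factor activity in human liver HepG2 cells carrying transfected cis-regulated reporter units. RNA taken 24 h post-dose, reverse-transcribed, PCR-amplified and sized by capillary electrophoresis. Gain or loss of signal fitted relative to DMSO.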

Assay [4] is described as follows: ATG_SREBP_CIS: Attagene CIS-FACTORIAL HepG2 Assay for human Sterol Regulatory Element Binding (SREBP) (AID 2282962). Particulars: HepG2 Attagene cis-factorial SREBP reporter, mRNA; actives raise or lower the signal. The method, boiled down: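 Transfected HepG2 (cis-regulated reporter library, endogenous TFs) → compound 24 h → total RNA → oligo(dT) RT → reporter-specific PCR → FAM primer extension, HpaI cut → CE fluorescence. Fit bidirectional vs DMSO.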

In assay [5] the target is Signal transducer and activator of transcription 3 (Homo sapiens) (UniProt P40763). Nature of the assay: ATG_STAT3_CIS: Attagene CIS-FACTORIAL HepG2 Assay for human Signal Transducer and Activator of Transcription 3 (STAT3) (AID 2282963). The settings on record: HepG2, Attagene cis-factorial STAT3 reporter transcription; actives raise or lower the signal. The method, boiled down: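 HepG2 cells transiently transfected with multiple cis-element-driven reporter units report endogenous transcription factor activity. After 24 h compound exposure, reporter mRNA is measured by RT-PCR, 6-FAM labelling, HpaI digestion and capillary electrophoresis. Fitted bidirectionally versus DMSO.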
Chain of Signal transducer and activator of transcription 3 (Homo sapiens) (P40763 whole entry, looked up): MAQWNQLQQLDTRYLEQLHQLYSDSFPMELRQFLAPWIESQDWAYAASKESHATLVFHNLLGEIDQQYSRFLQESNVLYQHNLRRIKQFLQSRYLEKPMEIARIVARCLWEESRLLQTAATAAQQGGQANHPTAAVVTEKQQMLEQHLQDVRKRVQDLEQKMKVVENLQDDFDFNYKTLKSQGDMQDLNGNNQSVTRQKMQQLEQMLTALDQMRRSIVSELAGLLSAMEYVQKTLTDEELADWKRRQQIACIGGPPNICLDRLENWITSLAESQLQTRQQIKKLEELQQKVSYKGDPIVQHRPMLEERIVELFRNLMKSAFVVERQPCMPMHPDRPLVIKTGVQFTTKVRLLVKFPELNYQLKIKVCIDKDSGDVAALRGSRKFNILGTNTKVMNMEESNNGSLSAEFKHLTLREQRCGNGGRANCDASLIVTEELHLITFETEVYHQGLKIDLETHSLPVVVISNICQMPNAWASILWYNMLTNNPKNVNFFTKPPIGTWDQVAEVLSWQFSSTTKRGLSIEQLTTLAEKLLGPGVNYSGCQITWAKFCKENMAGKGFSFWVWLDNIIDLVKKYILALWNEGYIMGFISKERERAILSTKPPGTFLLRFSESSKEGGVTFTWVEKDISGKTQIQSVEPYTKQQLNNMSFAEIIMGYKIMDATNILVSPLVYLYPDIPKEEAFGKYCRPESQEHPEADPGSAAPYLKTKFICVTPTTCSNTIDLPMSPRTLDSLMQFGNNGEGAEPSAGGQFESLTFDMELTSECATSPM

Assay [6] can be described thus: ATG_TA_CIS: Attagene CIS-FACTORIAL HepG2 Assay for human TA Basal Promoter (AID 2282964). The settings on record: HepG2 Attagene CIS-factorial TA basal promoter reporter; actives raise or lower the signal. The method, boiled down:
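Read-out: fluorescent reporter-transcript fragments resolved by capillary electrophoresis after RT-PCR and HpaI digestion. Source: HepG2 cells carrying transiently transfected multi-reporter cis constructs, treated 24 h. Endpoint fitted bidirectionally relative to DMSO.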

The nature of assay [7]: ATG_TCF_b_cat_CIS: Attagene CIS-FACTORIAL HepG2 Assay for human T-Cell-Factor with beta-catenin (TCF/b-cat) (AID 2282965). The settings on record: HepG2 TCF/beta-catenin cis-reporter transcription, actives raise or lower the signal. Summed up: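 HepG2, transient MRTU transfection, cis-element-driven reporters (endogenous TFs). 24 h compound exposure. Readout: reporter mRNA by RT-PCR + 6-FAM primer extension, HpaI digest, capillary electrophoresis. Gain/loss fit vs DMSO baseline.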

Assay [8] in a line: ATG_TAL_CIS: Attagene CIS-FACTORIAL HepG2 Assay for human TAL Basal Promoter (AID 2282966).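 Further: background control endpoint measuring basal TAL promoter reporter mRNA not a specific factor.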 The settings on record: HepG2 Attagene cis-factorial TAL promoter reporter; actives raise or lower the signal. Summed up:
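HepG2 cells were transiently transfected with promoter-driven multiplexed reporter units and dosed for 24 h. Reporter mRNA was measured by RT-PCR with capillary electrophoresis fluorescence; bidirectional fits used DMSO as baseline, serving as a background control.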

Assay [9] is described as follows: ATG_TGFb_CIS: Attagene CIS-FACTORIAL HepG2 Assay for human Transforming Growth Factor (TGF) (AID 2282967). The settings on record: HepG2 Attagene CIS TGFb reporter, mRNA transcription; actives raise or lower the signal. Summed up: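 Transient MRTU transfection of HepG2 (FuGene 6). Dose 24 h. TriZol RNA, oligo(dT) RT, PCR, 6-FAM primer extension, HpaI cut, CE. Bidirectional fit, DMSO = baseline.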

Assay [10] deals with Nuclear receptor subfamily 1 group I member 3 (Homo sapiens) (UniProt Q14994). The assay is described as follows: ATG_CAR_TRANS: Attagene TRANS-FACTORIAL HepG2 Assay for human Constitutive Androstane Receptor (CAR) (AID 2282969; active means hit-call score of the fitted dose curve at least 0.9, where 1 is the maximum;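 further: activators raise reporter mRNA above DMSO so AC50 marks induction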). Particulars: HepG2 Attagene TRANS-FACTORIAL CAR reporter. Summed up: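 HepG2 cells transiently transfected with GAL4-UAS reporter units; TRANS format reads activity of exogenous chimeric NR-Gal4 protein. After 24 h dosing, reporter mRNA quantified by RT-PCR, 6-FAM labelling and capillary electrophoresis; gain of signal fitted against DMSO.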
Chain of Nuclear receptor subfamily 1 group I member 3 (Homo sapiens) (Q14994 whole entry, looked up, the tested form may be a part): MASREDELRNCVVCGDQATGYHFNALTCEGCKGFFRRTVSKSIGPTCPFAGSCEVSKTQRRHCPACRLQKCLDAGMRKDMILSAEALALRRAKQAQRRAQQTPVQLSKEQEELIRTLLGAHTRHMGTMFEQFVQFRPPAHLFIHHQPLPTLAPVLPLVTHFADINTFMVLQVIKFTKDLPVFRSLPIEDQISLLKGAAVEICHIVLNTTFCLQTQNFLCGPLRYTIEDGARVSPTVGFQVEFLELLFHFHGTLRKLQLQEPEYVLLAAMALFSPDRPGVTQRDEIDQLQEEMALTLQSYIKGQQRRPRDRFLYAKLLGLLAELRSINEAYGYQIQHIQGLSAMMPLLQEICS

For assay [11], the target named is X-box-binding protein 1 (Homo sapiens) (UniProt P17861). The assay is described as follows: ATG_Xbp1_CIS: Attagene CIS-FACTORIAL HepG2 Assay for human X-box Binding Protein 1 (XBP1) (AID 2282972). Particulars: HepG2 XBP1 cis-element reporter, Attagene multiplex; actives raise or lower the signal. Summed up: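 HepG2, transient MRTU transfection (cis-promoter driven), 24 h compound exposure. Total RNA → oligo(dT) RT → PCR → 6-FAM labeling → HpaI cut → CE. Bidirectional fit vs DMSO.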
Chain of X-box-binding protein 1 (Homo sapiens) (P17861 whole entry, looked up): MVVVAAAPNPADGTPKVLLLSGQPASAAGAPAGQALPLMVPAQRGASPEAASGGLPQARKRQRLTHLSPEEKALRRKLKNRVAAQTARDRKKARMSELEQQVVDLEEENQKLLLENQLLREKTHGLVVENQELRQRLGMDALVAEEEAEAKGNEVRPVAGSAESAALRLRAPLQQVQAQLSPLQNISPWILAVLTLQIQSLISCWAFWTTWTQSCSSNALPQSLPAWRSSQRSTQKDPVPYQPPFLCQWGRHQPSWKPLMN

Assay [12] is described as follows: ATG_M_19_TRANS: Attagene TRANS-FACTORIAL HepG2 Assay for M19 Transcription Factor (Internal Marker) (AID 2282974; active means hit-call score of the fitted dose curve at least 0.9, where 1 is the maximum). Particulars: HepG2 Attagene TRANS-FACTORIAL M19 internal marker reporter. Summed up: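 Fluorescence of 6-FAM-labelled reporter cDNA fragments, separated by capillary electrophoresis, served as the readout. These derived from HepG2 cells carrying transfected GAL4-UAS reporter units after 24 h dosing, with DMSO as negative control.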

The nature of assay [13]: ATG_RORE_CIS: Attagene CIS-FACTORIAL HepG2 Assay for human RAR-related Orphan Receptor Element (RORE) (AID 2282959). Particulars: HepG2 Attagene cis-factorial RORE reporter, mRNA; actives raise or lower the signal. The method, boiled down: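 Transient MRTU transfection of human HepG2 liver cells (FuGene 6); 24 h compound exposure; TriZol RNA, oligo(dT) RT, PCR, FAM labeling, HpaI cut, CE fragment analysis. DMSO = negative control/baseline.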

Assay [14] deals with Transcription factor Sp1 (Homo sapiens) (UniProt P08047). Nature of the assay: ATG_Sp1_CIS: Attagene CIS-FACTORIAL HepG2 Assay for human Specificity Protein 1 (Sp1) (AID 2282961). The settings on record: HepG2 Sp1 cis-reporter transcription, actives raise or lower the signal. Summed up: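 Transient MRTU-transfected HepG2, 24 h compound exposure. Total RNA → oligo(dT) RT → PCR of reporter → 6-FAM primer extension → HpaI digest → CE. Endpoint fitted both directions vs DMSO.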
Chain of Transcription factor Sp1 (Homo sapiens) (P08047 whole entry, looked up): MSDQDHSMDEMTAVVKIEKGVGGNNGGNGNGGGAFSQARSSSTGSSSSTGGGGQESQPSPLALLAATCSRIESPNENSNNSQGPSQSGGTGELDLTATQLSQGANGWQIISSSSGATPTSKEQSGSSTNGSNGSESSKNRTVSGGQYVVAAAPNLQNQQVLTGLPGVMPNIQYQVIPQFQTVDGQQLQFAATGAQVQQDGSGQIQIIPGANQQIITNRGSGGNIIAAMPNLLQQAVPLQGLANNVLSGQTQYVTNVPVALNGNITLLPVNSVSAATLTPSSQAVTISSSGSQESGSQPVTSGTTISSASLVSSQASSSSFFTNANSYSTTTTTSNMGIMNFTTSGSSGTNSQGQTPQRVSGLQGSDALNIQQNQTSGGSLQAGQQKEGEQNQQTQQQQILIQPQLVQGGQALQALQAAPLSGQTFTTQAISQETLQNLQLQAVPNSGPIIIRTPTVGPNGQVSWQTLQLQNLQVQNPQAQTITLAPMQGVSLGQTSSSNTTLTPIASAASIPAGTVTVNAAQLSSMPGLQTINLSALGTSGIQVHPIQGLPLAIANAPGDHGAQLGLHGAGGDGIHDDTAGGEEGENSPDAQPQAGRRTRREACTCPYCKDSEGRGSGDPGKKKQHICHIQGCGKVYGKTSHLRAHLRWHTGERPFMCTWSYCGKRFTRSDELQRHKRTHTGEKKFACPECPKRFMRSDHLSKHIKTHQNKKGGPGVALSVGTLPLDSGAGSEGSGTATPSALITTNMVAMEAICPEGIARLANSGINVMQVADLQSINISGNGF

A short description of assay [15]: ATG_VDRE_CIS: Attagene CIS-FACTORIAL HepG2 Assay for human Vitamin D Receptor Element (VDRE) (AID 2282968). Particulars: HepG2 VDRE cis-reporter transcription, actives raise or lower the signal. Summed up:
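Transiently transfected HepG2 cells carrying cis-regulated reporter transcription units were exposed for 24 h. Reporter mRNA was measured by RT-PCR with fluorescent labelling and capillary electrophoresis, and fitted in both directions against DMSO.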

Assay [16] has as its target Estrogen receptor (Homo sapiens) (UniProt P03372). Nature of the assay: ATG_ERa_TRANS: Attagene TRANS-FACTORIAL HepG2 Assay for human Estrogen Receptor alpha (ERa) (AID 2282970; active means hit-call score of the fitted dose curve at least 0.9, where 1 is the maximum). Particulars: HepG2 Attagene TRANS ERa GAL4 reporter, mRNA. Summed up:
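HepG2 cells transiently transfected with multiplexed GAL4-UAS reporter units; ERa activity read via exogenous chimeric NR-Gal4 protein. After 24 hour compound exposure, reporter mRNA measured by RT-PCR with 6-FAM labelling and capillary electrophoresis; gain-of-signal fitted relative to DMSO.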

Assay [17] deals with Estrogen-related receptor gamma (Homo sapiens) (UniProt P62508). Nature of the assay: ATG_ERRg_TRANS: Attagene TRANS-FACTORIAL HepG2 Assay for human Estrogen-Related Receptor gamma (ERRg) (AID 2282977; active means hit-call score of the fitted dose curve at least 0.9, where 1 is the maximum;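 further: hits increase reporter signal over DMSO so potencies reflect activators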). Particulars: HepG2 Attagene TRANS reporter, ERRg transactivation. Summed up:
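Transfect HepG2 with multiple GAL4-UAS reporter transcription units; dose chemicals 24 h; isolate RNA, reverse-transcribe with oligo(dT), PCR-amplify, label with 6-FAM, digest with HpaI; size fragments by capillary electrophoresis. DMSO serves as negative control.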

Assay [18] is described as follows: ATG_GAL4_TRANS: Attagene TRANS-FACTORIAL HepG2 Assay for GAL4 (Internal Marker) (AID 2282976; active means hit-call score of the fitted dose curve at least 0.9, where 1 is the maximum). The settings on record: HepG2 Attagene TRANS GAL4 internal marker reporter. Summed up: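 HepG2 cells transiently transfected with multiplexed GAL4-UAS reporter constructs were dosed for 24 h. Reporter mRNA was measured by RT-PCR, 6-FAM primer extension, HpaI digestion and capillary electrophoresis, and gain of signal was fitted relative to DMSO.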

Assay [19] has as its target Steroid hormone receptor ERR1 (Homo sapiens) (UniProt P11474). The assay is described as follows: ATG_ERRa_TRANS: Attagene TRANS-FACTORIAL HepG2 Assay for human Estrogen-Related Receptor alpha (ERRa) (AID 2282971; active means hit-call score of the fitted dose curve at least 0.9, where 1 is the maximum). The settings on record: HepG2 Attagene TRANS reporter, ERRa transactivation. Summed up: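 HepG2 cells transiently transfected with multiplexed GAL4-UAS reporter units reading chimeric ERRa-Gal4 activity; 24 h compound exposure. Reporter mRNA measured by RT-PCR, 6-FAM labelling, HpaI digest and capillary electrophoresis; gain of signal fitted versus DMSO baseline.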

Assay [20] has as its target Glucocorticoid receptor (Homo sapiens) (UniProt P04150). Nature of the assay: ATG_GR_TRANS: Attagene TRANS-FACTORIAL HepG2 Assay for human Glucocorticoid Receptor (GR) (AID 2282978; active means hit-call score of the fitted dose curve at least 0.9, where 1 is the maximum;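 further: activators score as hits since higher reporter transcript over DMSO is fitted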). The settings on record: HepG2 Attagene TRANS GR reporter, mRNA transcription. Summed up: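 Fluorescent capillary-electrophoresis quantitation of reporter mRNA is the readout, taken 24 h after dosing human HepG2 cells carrying transiently transfected GAL4-UAS reporter units activated by chimeric NR-GAL4 fusions; activity scored as induction over DMSO.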

Chain of Estrogen-related receptor gamma (Homo sapiens) (P62508 whole entry, looked up, the tested form may be a part): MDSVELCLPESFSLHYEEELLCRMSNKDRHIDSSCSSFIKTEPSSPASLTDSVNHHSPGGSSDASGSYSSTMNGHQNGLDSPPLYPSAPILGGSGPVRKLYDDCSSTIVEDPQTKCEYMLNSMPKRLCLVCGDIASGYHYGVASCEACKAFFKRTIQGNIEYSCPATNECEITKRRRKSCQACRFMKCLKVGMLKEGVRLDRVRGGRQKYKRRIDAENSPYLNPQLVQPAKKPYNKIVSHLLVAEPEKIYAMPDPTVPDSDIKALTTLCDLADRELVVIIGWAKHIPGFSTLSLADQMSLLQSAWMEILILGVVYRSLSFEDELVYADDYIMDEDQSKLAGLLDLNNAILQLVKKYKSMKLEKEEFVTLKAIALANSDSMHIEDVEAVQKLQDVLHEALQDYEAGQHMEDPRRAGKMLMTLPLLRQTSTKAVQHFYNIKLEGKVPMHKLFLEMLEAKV
Chain of Estrogen receptor (Homo sapiens) (P03372 whole entry, looked up, the tested form may be a part): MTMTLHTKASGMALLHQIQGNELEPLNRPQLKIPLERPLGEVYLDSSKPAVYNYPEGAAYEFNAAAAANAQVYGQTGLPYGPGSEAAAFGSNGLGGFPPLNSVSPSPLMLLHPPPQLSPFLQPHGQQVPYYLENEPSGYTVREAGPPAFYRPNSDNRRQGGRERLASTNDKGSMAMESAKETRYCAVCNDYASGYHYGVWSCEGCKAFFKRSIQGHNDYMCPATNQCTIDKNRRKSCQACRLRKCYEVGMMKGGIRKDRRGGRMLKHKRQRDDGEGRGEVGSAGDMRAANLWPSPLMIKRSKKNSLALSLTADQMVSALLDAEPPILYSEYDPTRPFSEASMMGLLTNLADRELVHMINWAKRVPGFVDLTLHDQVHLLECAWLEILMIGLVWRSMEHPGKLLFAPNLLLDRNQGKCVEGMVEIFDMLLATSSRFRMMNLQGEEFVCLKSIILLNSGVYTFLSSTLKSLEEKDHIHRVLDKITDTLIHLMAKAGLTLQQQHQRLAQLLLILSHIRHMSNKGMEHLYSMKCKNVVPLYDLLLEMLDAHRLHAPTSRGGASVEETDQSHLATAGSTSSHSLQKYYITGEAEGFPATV
Chain of Glucocorticoid receptor (Homo sapiens) (P04150 whole entry, looked up, the tested form may be a part): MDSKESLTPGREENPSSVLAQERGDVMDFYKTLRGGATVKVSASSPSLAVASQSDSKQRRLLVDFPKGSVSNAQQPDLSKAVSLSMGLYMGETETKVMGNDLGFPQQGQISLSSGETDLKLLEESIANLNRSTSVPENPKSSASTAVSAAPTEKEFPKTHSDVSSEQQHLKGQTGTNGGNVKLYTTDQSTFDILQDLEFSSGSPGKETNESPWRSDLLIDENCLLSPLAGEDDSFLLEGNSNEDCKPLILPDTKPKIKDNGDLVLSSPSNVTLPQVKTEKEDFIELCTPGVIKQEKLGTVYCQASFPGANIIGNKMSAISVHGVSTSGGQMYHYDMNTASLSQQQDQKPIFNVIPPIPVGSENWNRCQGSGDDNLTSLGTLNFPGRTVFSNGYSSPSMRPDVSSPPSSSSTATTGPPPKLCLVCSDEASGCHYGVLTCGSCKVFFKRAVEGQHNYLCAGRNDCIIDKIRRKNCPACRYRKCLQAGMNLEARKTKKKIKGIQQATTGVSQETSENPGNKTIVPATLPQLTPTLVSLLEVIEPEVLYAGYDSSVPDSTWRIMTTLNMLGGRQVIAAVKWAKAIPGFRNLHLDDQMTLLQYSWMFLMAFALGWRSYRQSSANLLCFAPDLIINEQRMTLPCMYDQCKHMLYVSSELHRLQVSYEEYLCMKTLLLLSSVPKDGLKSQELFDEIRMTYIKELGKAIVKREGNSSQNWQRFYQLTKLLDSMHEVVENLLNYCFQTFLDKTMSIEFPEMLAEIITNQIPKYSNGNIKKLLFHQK
Chain of Steroid hormone receptor ERR1 (Homo sapiens) (P11474 whole entry, looked up, the tested form may be a part): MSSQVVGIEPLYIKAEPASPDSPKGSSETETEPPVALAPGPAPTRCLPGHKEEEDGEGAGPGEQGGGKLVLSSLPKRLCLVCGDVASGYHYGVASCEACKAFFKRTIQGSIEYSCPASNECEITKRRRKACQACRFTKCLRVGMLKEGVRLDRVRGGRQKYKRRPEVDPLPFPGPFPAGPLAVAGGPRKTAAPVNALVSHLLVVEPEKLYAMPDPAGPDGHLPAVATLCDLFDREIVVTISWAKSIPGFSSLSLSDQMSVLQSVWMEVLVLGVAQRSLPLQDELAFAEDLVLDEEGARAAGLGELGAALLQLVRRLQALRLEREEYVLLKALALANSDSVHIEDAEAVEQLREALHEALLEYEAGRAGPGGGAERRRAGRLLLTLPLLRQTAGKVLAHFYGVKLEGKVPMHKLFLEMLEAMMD

As to `Cc1cc(C(C)(C)C)c(O)c(C(C)(C)C)c1`, the AC50 in assay [1] is 8.81 µM (active) and 603 nM (active); in [2], 11.9 µM (active); in [4] it was 33.4 µM (active) and 60 µM (active); in [11] it was 33.4 µM (active) and 89.6 µM (active). The call in [2], in assay [3], in assay [5], in assay [6], in [7] and in [8] was inactive. Also, the call in [9], in [10] and in [12] was inactive.
Regarding `CCCCCCC(C)(C)C(=O)O`, the AC50 in assay [1] was 27.4 µM (active); in assay [2], 55.5 µM (active); in assay [15] it was 73.2 µM (active); in assay [16], 26.4 µM (active). For the same molecule, the outcome in assay [13], in assay [3], in assay [14], in assay [4], in assay [5] and in [6] was inactive. The molecule was called inactive in assay [7], in assay [8], in assay [9], in assay [10], in assay [11] and in assay [17].
As for `CCCCCCCCCCCCCCCC(=O)OC`, the molecule was classed as inactive in [1], in [2], in [13], in assay [3], in assay [14] and in assay [4]. The molecule was classed as inactive in [5], in [6], in [7], in [8], in [9] and in assay [15]. For the same molecule, the molecule was classed as inactive in [10], in assay [16], in [11], in [12] and in [18].
For `C/C=C/C(=O)C1=C(C)CCCC1(C)C`, the AC50 in assay [1] is 2.03 µM (active); in assay [3], 46.1 µM (active); in assay [14], 35.4 µM (active); in assay [4] it was 44.9 µM (active); in [7] it was 62.7 µM (active); in assay [15] it was 7.43 µM (active). Moreover, the AC50 in assay [11] is 34.6 µM (active). Further, the call in [2], in assay [13], in assay [5], in assay [6], in [8] and in [9] was inactive. In addition, the call in [10], in assay [19], in assay [18], in assay [17] and in assay [20] was inactive.
